Measurements published in PubChem BioAssay (NCI).
This is part of a sample that, as a whole, favours compounds with a hit. Of some 79,000 tested, about 15% had one in any assay. Active and inactive are the calls of the source. Cut-off read from the data, not from the text of the source: active = growth inhibition above about 70%; inactive = the rest.

Test: NCI Yeast Anticancer Drug Screen. Data for the sgs1 mgt1 strain (AID 161);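 note: 0% = growth of cultures given vehicle only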
Conditions: S. cerevisiae sgs1 mgt1 strain, at 5.0 µM (retest, dose inferred, filed as 0.5), hits give high values
Outline: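 Read-out: growth inhibition vs vehicle controls. Cells: mutant yeast strain deficient in DNA damage repair.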

Row | SMILES | growth inhibition
1 | C=C(CCC(C)C1CCC2(C)C3=C(CC(O)C12C)C1(C)CCC(O)C(C)(C)C1CC3)C(C)C(=O)O (stereo not given) | 20% (inactive)
2 | CC(=O)O[C@H]1CC[C@]2(C)C3=CC[C@]4(C)[C@@H](C(C)=O)CC[C@H]4[C@@]34C=C[C@]2(C1)C1C(=O)OC(=O)C14 (stereo not given in full) | 1% (inactive)
3 | CCC1(c2ccc(N3C(=O)c4ccccc4C3=O)cc2)CCC(=O)NC1=O (stereo not given) | -20% (inactive)
4 | O=C(NNS(=O)(=O)c1ccccc1)Nc1ccccc1 | -3% (inactive)
5 | CCN(CC)CCNc1c(C)ccc2cccnc12 | -2% (inactive)
6 | CCOC(=O)CCC(NC(=O)c1ccc(NC(OC)c2nc3cc(C(F)(F)F)ccc3nc2-c2ccccc2)cc1)C(=O)OCC (stereo not given) | 90% (active)
7 | CCCC(O)C[N+](=O)[O-] (stereo not given) | -2% (inactive)
8 | O=C(Nc1cccc(Br)c1)Oc1cccc2cccnc12 | 99% (active)
9 | C=C1CC(C)(COc2ccc3c(C)c(C)c(=O)oc3c2C)OC1=O (stereo not given) | 24% (inactive)
10 | Cc1cc(Br)c(N2C3=C(CC4=C2CCCC4=O)C(=O)CCC3)c(Br)c1 | -3% (inactive)
11 | CCN(CC)CC(O)CNc1ccc(C)c2sc3ccccc3c(=O)c12 (stereo not given) | 28% (inactive)
12 | COC1/C=C/OC2(C)Oc3c(C)c(O)c4c(c3C2=O)C(=O)C=C(NC(=O)/C(C)=C\C=C\C(C)C(OC=O)C(C)C(O)C(C)C(OC(C)=O)C1C)C4=O (stereo not given) | -12% (inactive)
13 | OC(c1cc2ccccc2o1)c1cc2ccccc2s1 (stereo not given) | 2% (inactive)
14 | Nc1nnc(-c2cc([N+](=O)[O-])cc([N+](=O)[O-])c2)o1 | -1% (inactive)
15 | CC1SC(=S)N(c2ccc(Cl)cc2)C1=O (stereo not given) | 2% (inactive)
16 | CCCCCCCCCC(=O)NN=C(C)C | -59% (inactive)
17 | O=C(/C=C/c1ccccc1)C1(c2ccccc2)CC1 | -53% (inactive)
18 | Nc1n[n+](-c2ccccc2)no1 | 24% (inactive)
19 | N#CC(C#N)=C(c1ccccc1)c1ccccc1 | 18% (inactive)
20 | CS(=O)(=O)OCCCN(CCCOS(C)(=O)=O)c1ccc(C=Nc2ccc(-c3csc(COc4ccc(Br)cc4Br)n3)cc2)cc1 | 13% (inactive)

Row | SMILES | growth inhibition
21 | CSc1ncnc2ncn(C3OC(CO)C(O)C3O)c12 (stereo not given) | -11% (inactive)
22 | CNC(=O)c1ccc(OC)cc1C1(O)c2ccccc2CCc2ccccc21 | 36% (inactive)
23 | O=[N+]([O-])c1ccc(Oc2c(Cl)cccc2Cl)cc1 | -6% (inactive)
24 | CN(C)C(=O)c1ccc(SC(=S)NCc2ccccc2)cc1 | 3% (inactive)
25 | CC(C)c1ccc(C(=O)OC2CCCCC2)cc1 | 7% (inactive)
26 | O=C(Nc1ccc(C(=O)c2ccccc2)cc1)Nc1ccc(Cl)c(Cl)c1 | 23% (inactive)
27 | O=C1c2ccccc2C(=O)c2sc(Nc3ccc(Cl)cc3)nc21 | 97% (active)
28 | O=C1NC(=O)N(c2ccc([N+](=O)[O-])cc2)C1=O | 3% (inactive)
29 | CCN(CC)CCNc1nc(N)c2nc(-c3ccccc3)c(-c3ccccc3)nc2n1 | -4% (inactive)
30 | CCCCCCCCOc1ccc(/C=C/C(C)=N/NC(N)=NC)cc1OC | 82% (active)
31 | CC1=NN(C(=O)c2ccc(Cl)cc2)C(=O)C1N=Nc1ccc(S(=O)(=O)Nc2ncccn2)cc1 (stereo not given) | 11% (inactive)
32 | CCOC(=O)C(Br)C(Br)c1cccc([N+](=O)[O-])c1 (stereo not given) | 99% (active)
33 | Cc1ccccc1N1CCN(c2c3c(nc4ccccc24)CCCCC3)CC1 | 7% (inactive)
34 | O=S(=O)(O)SCCNCCCCCC1CCCCC1 | 19% (inactive)
35 | CC([N+](=O)[O-])C1(O)C(=O)c2cccc3cccc1c23 (stereo not given) | 11% (inactive)
36 | CCS(CC)(CC)CC1CCCC2=CCC(P(=O)(c3ccccc3)c3ccccc3)CC21 (stereo not given) | 11% (inactive)
37 | O=C(O)C(CS)Nc1c2ccccc2nc2ccccc12 (stereo not given) | 11% (inactive)
38 | CCCCCCCCCCCC1C(C#N)C(=O)NC(=O)C1C#N (stereo not given) | 87% (active)
39 | O=C(O)CCSSCCCCCS(=O)O | -1% (inactive)
40 | CC(C)CNc1cc(Cl)nc(N)n1 | 2% (inactive)

Same assay, conditions: S. cerevisiae sgs1 mgt1 strain, at 50.0 µM (retest, dose inferred, filed as 5.0), hits give high values

Row | SMILES | growth inhibition
41 | C=C(CCC(C)C1CCC2(C)C3=C(CC(O)C12C)C1(C)CCC(O)C(C)(C)C1CC3)C(C)C(=O)O (stereo not given) | 90% (active)
42 | CC(=O)O[C@H]1CC[C@]2(C)C3=CC[C@]4(C)[C@@H](C(C)=O)CC[C@H]4[C@@]34C=C[C@]2(C1)C1C(=O)OC(=O)C14 (stereo not given in full) | 7% (inactive)
43 | CCC1(c2ccc(N3C(=O)c4ccccc4C3=O)cc2)CCC(=O)NC1=O (stereo not given) | 5% (inactive)
44 | O=C(NNS(=O)(=O)c1ccccc1)Nc1ccccc1 | 6% (inactive)
45 | CCN(CC)CCNc1c(C)ccc2cccnc12 | -2% (inactive)
46 | CCOC(=O)CCC(NC(=O)c1ccc(NC(OC)c2nc3cc(C(F)(F)F)ccc3nc2-c2ccccc2)cc1)C(=O)OCC (stereo not given) | 90% (active)
47 | CCCC(O)C[N+](=O)[O-] (stereo not given) | 9% (inactive)
48 | O=C(Nc1cccc(Br)c1)Oc1cccc2cccnc12 | 99% (active)
49 | C=C1CC(C)(COc2ccc3c(C)c(C)c(=O)oc3c2C)OC1=O (stereo not given) | 73% (active)
50 | Cc1cc(Br)c(N2C3=C(CC4=C2CCCC4=O)C(=O)CCC3)c(Br)c1 | 80% (active)
51 | CCN(CC)CC(O)CNc1ccc(C)c2sc3ccccc3c(=O)c12 (stereo not given) | 100% (active)
52 | COC1/C=C/OC2(C)Oc3c(C)c(O)c4c(c3C2=O)C(=O)C=C(NC(=O)/C(C)=C\C=C\C(C)C(OC=O)C(C)C(O)C(C)C(OC(C)=O)C1C)C4=O (stereo not given) | 29% (inactive)
53 | OC(c1cc2ccccc2o1)c1cc2ccccc2s1 (stereo not given) | 46% (inactive)
54 | Nc1nnc(-c2cc([N+](=O)[O-])cc([N+](=O)[O-])c2)o1 | 14% (inactive)
55 | CC1SC(=S)N(c2ccc(Cl)cc2)C1=O (stereo not given) | 47% (inactive)
56 | CCCCCCCCCC(=O)NN=C(C)C | 75% (active)
57 | O=C(/C=C/c1ccccc1)C1(c2ccccc2)CC1 | -2% (inactive)
58 | Nc1n[n+](-c2ccccc2)no1 | 60% (inactive)
59 | N#CC(C#N)=C(c1ccccc1)c1ccccc1 | 99% (active)
60 | CS(=O)(=O)OCCCN(CCCOS(C)(=O)=O)c1ccc(C=Nc2ccc(-c3csc(COc4ccc(Br)cc4Br)n3)cc2)cc1 | 82% (active)

Row | SMILES | growth inhibition
61 | CSc1ncnc2ncn(C3OC(CO)C(O)C3O)c12 (stereo not given) | 2% (inactive)
62 | CNC(=O)c1ccc(OC)cc1C1(O)c2ccccc2CCc2ccccc21 | 78% (active)
63 | O=[N+]([O-])c1ccc(Oc2c(Cl)cccc2Cl)cc1 | -33% (inactive)
64 | CN(C)C(=O)c1ccc(SC(=S)NCc2ccccc2)cc1 | 98% (active)
65 | CC(C)c1ccc(C(=O)OC2CCCCC2)cc1 | 96% (active)
66 | O=C(Nc1ccc(C(=O)c2ccccc2)cc1)Nc1ccc(Cl)c(Cl)c1 | 97% (active)
67 | O=C1c2ccccc2C(=O)c2sc(Nc3ccc(Cl)cc3)nc21 | 99% (active)
68 | O=C1NC(=O)N(c2ccc([N+](=O)[O-])cc2)C1=O | 6% (inactive)
69 | CCN(CC)CCNc1nc(N)c2nc(-c3ccccc3)c(-c3ccccc3)nc2n1 | 36% (inactive)
70 | CCCCCCCCOc1ccc(/C=C/C(C)=N/NC(N)=NC)cc1OC | 99% (active)
71 | CC1=NN(C(=O)c2ccc(Cl)cc2)C(=O)C1N=Nc1ccc(S(=O)(=O)Nc2ncccn2)cc1 (stereo not given) | 8% (inactive)
72 | CCOC(=O)C(Br)C(Br)c1cccc([N+](=O)[O-])c1 (stereo not given) | 100% (active)
73 | Cc1ccccc1N1CCN(c2c3c(nc4ccccc24)CCCCC3)CC1 | 95% (active)
74 | O=S(=O)(O)SCCNCCCCCC1CCCCC1 | 83% (active)
75 | CC([N+](=O)[O-])C1(O)C(=O)c2cccc3cccc1c23 (stereo not given) | 96% (active)
76 | CCS(CC)(CC)CC1CCCC2=CCC(P(=O)(c3ccccc3)c3ccccc3)CC21 (stereo not given) | 11% (inactive)
77 | O=C(O)C(CS)Nc1c2ccccc2nc2ccccc12 (stereo not given) | 76% (active)
78 | CCCCCCCCCCCC1C(C#N)C(=O)NC(=O)C1C#N (stereo not given) | 92% (active)
79 | O=C(O)CCSSCCCCCS(=O)O | 0% (inactive)
80 | CC(C)CNc1cc(Cl)nc(N)n1 | -3% (inactive)
